Screening results as filed in PubChem BioAssay.
HttQ103 aggreg = mutant huntingtin aggregation inhibition | PC12 HttQ103-GFP aggregates, Acumen cytometry, 40 h | Potency, µM (titrated, usually from 46.1 µM), for inactives: at the highest dose activity change, negative = inhibition, actives largely listed as inhibitors | actives 1.1% (n = 220,000); active means well fitted curve in the direction sought with a large enough effect; inconclusive means small, poorly fitted or top-dose-only effect, or another doubt; inactive means no such curve, though single readings can be large; an effect the other way counts as inactive or inconclusive; further: potency means the concentration at half of the fitted maximal effect; on the % scale 0 is the no-effect control and ±100 the full control effect; nearly all actives have a fitted effect of over 60% in size
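Steps: seed 1500 PC12 HTTQ103-GFP cells/well; add tebufenozide, 100 nM final; add compound titration; add ATPLite reagent; quantify GFP aggregates by laser scanning cytometry.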
HPGD inh = HPGD (human) dehydrogenase inhibition. P15428. purified HPGD, NADH fluorescence kinetic, PGE2 substrate. Potency, µM, for the others: at the top dose activity change, negative = inhibition, hits mostly inhibitors. actives 4.3% (n = 150,000). AID 894; further: potency means the concentration at half of the fitted maximal effect; on the % scale 0 is the no-effect control and ±100 the full control effect
Target sequence (P15428 whole entry, looked up): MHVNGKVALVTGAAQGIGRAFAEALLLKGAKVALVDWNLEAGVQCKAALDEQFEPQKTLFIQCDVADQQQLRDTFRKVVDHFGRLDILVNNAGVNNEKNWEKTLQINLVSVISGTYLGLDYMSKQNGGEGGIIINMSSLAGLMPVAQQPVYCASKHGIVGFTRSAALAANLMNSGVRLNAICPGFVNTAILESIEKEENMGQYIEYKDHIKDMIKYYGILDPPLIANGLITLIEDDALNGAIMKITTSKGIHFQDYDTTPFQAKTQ
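NADH formation kinetics: reaction with 30 uM PGE2 and 1 mM NAD+ (final), 20 nM enzyme, Tris-HCl pH 8 with Tween 20, after 15 min compound preincubation at room temperature. Fluorescence change, last versus first of five reads.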
RGS12 GoLoco inh = RGS12 GoLoco-Gai1 interaction inhibition. Potency, µM (highest dose often 61.6 µM), without a hit: top-dose activity, negative = inhibition, actives largely listed as inhibitors. actives 0.44% (n = 230,000). P63096. Gai1:RGS12 GoLoco peptide FP, rhodamine, 10 min; active means well fitted inhibition curve with a large enough effect, not every such curve was filed as active; inactive means no such curve, though single readings can be large or run the other way; further: potency means the concentration at half of the fitted maximal effect; on the % scale 0 is the no-effect control and ±100 the full control effect; nearly all actives have a fitted effect of over 30% in size
Target sequence (P63096 whole entry, looked up): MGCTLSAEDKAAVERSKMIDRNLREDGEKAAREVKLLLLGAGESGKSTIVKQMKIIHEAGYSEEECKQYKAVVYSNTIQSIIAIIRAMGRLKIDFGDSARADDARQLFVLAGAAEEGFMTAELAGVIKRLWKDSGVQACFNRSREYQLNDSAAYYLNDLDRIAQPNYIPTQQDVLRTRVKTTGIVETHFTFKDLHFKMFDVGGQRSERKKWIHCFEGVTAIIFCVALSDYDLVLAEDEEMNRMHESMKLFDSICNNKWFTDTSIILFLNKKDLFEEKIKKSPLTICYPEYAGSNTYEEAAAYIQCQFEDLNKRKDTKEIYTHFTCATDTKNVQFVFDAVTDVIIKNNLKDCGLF
PNC inhibitor = blocks assembly of the perinucleolar compartment. PC3M PTB-GFP, PNC prevalence imaging, 16 h; active compounds read low. activity change (PNC), negative = inhibition, % at 10 µM. actives 3.1% (n = 140,000);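 active means readout at or below -70, meaning at least 70% loss of cells showing the perinucleolar compartment, a nuclear body marking cancer cells; inconclusive means readout between -30 and a set limit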;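 further: plate controls were DMSO wells for no effect and camptothecin positive control wells for full effect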
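Read-out is percentage of cells bearing a perinucleolar compartment, from automated 20x imaging of fixed, Hoechst-stained PC3M PTB-GFP cells. Cells were seeded 4 h, then exposed 16 h to compound (23 nl of library stock) in duplicate plates.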
HTT ATP protect = Huntington cell model cytoprotection by ATP luminescence; PC12 HTT-Q103 induced, cytoprotection, ATP luminescence, 40 h; Potency, µM (top dose mostly 56.4 µM), for the others: cytoprotection (ATP increase), actives largely listed as activators; actives 0.14% (n = 230,000); active means well fitted curve in the direction sought with a large enough effect; inconclusive means small, poorly fitted or top-dose-only effect, or another doubt; inactive means no such curve, though single readings can be large; an effect the other way counts as inactive or inconclusive; further: potency means the concentration at half of the fitted maximal effect; % of control where 0% means no effect; nearly all actives have a fitted effect of over 45% in size
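Rat PC12, Q103 Htt exon1-GFP fusion, ecdysone promoter; tebufenozide inducer 100 nM final; compound titration; qHTS, 1500 cells/well; ATPlite luminescent read.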
ALDH1A1 inh = inhibitors of human aldehyde dehydrogenase 1A1; P00352; Purified ALDH1A1, NADH fluorescence, propionaldehyde substrate; Potency, µM (series often up to 75.3 µM), for inactives: at the highest dose activity, negative = inhibition, most hits filed as inhibitors; actives 7.3% (n = 220,000);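 further: potency means the concentration at half of the fitted maximal effect; plate controls were no enzyme wells and a reference inhibitor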
* hit, by the source's call; u = inconclusive; x = not tested or not shown; ! = a repeat was not active; [ ] = dose if it differs, or a comment. The list is not random: actives were taken first. Their share in the collection is about 11%. Unless noted, the call rests on the fitted dose curve; in most records, active means well fitted inhibition curve with a large enough effect (not every such curve was filed as active); inconclusive means small, poorly fitted or top-dose-only effect, or another doubt; inactive means no such curve, though single readings can be large or run the other way.

SMILES | HttQ103 aggreg | HPGD inh | RGS12 GoLoco inh | PNC inhibitor | HTT ATP protect | ALDH1A1 inh
COC(=O)c1[nH]c2ccc(F)cc2c1NC(=O)CCN1CC(C)OC(C)C1 (stereo not given) | 6% | u | -4% | -89* | 10% | u
COc1cc2c(cc1O)-c1ccccc1CN(C)C2 | x | -10% | 3% | x | 10% | -13%
Cc1cc(SCC(=O)c2ccccc2)nc2ccccc12 | x | -25% | 3%[14.2 µM] | x | -12%[10 µM] | -5%[13.5 µM]
S=C(NC1CCCCC1)c1ccc2c(c1)OCO2 | -12% | 20µM* | -3% | 17 | -45% | u
O=C1OCCC1Sc1nnc(-c2ccco2)o1 (stereo not given) | -6% | -15% | 2% | -100* | -13%[0.074 µM] | 8%
Cc1cc(C)nc(-n2ncc3c2CC(c2ccc(F)cc2)CC3=O)n1 (stereo not given) | 2% | x | 8% | x | -33% | -5%
Cc1ccc(/C=C(\C#N)C(=O)NCC2CCCO2)o1 (stereo not given) | 0% | -16% | 19% | u | -8%[10 µM] | -20%
O=C1c2ccccc2C(=O)N1CCc1nc(-c2ccccn2)no1 | 9% | -7% | 3% | 8 | -5% | 0%
CCCS(=O)(=O)c1nc(S(=O)(=O)c2ccc(C)cc2)c(N2CCCC2)s1 | -6% | -17% | -4% | u | -23% | 7.9µM*
Cc1ccc(-n2nnnc2-c2ccco2)cc1 | -2% | -10% | 1% | 28 | 17%[10 µM] | u
Cc1ccc(C(=O)NNC(=S)NC(=O)COc2ccccc2)cc1 | 0% | -15% | -10% | u | -21% | 18µM*
Nc1nc(Nc2ccccc2)nc(N2CCOCC2)c1[N+](=O)[O-] | -11% | -7% | 10% | 32 | 19%[10 µM] | 13µM*
Cc1nn(CCO)c2nc(-c3cccs3)cc(C(F)(F)F)c12 | -13% | u | -8% | -11 | 40%[10 µM] | u
Cc1c(-c2cccc(Cl)c2)nc2ccccc2c1C(=O)OC/C(O)=C(\C#N)c1nc2ccccc2[nH]1 | u | x | 120% | x | x | 5%
CCOc1ccc2nc(NC(=O)CS(=O)(=O)c3ccc(C)cc3)sc2c1 | -14% | -17% | 13% | -8 | -28% | 25µM*
COc1cc(/C=C(\C#N)C(=O)NCC2CCCO2)ccc1OCC(=O)O (stereo not given) | 0% | x | 2% | x | 0% | u
CC(C)OC(=O)COc1ccc(-c2ccccc2)cc1 | 14% | -13% | 0% | 12 | -11% | 7%
O=C(Nc1ccc(N2CCOCC2)cc1)c1cc2ccccc2o1 | 5% | -24% | -2% | -28 | -20%[10 µM] | u
O=C1c2ccccc2C(=O)C1c1ccnc2ccccc12 | -8% | 2% | 8% | -20 | -75%[10 µM] | 3%
CCOC(=O)c1c(N)sc(C(=O)N2CCCC(C(N)=O)C2)c1C (stereo not given) | x | -5% | x | x | x | u
CC(C)(C)C(=O)NC(NC(=S)Nc1sc2c(c1C#N)CCCC2)C(Cl)(Cl)Cl (stereo not given) | u | u | 16% | 68 | -48% | 6.3µM*
CCOC(=O)C1=C(C)NC2=C(C(=O)CCC2)C1c1ccc(N(C)C)cc1 (stereo not given) | -21% | -1% | -14% | 30 | 2% | 28µM*
COc1ccc(OCc2n(CC(=O)OC3CC(C)CCC3C(C)C)c3ccccc3[n+]2C)cc1 (stereo not given) | -19%[9.22 µM] | x | 7% | x | -50%[10 µM] | x
O=C(CSc1nnc(Cc2cccs2)n1-c1ccccc1)Nc1ccc2c(c1)OCCO2 | -5% | -10% | 6% | 4 | -1% | 7.9µM*
COc1ccc(N2CCN(C(=O)c3ccc(C(C)(C)C)cc3)CC2)cc1 | u | -21% | -21% | u | -5% | 8.9µM*
SMILES | HttQ103 aggreg | HPGD inh | RGS12 GoLoco inh | PNC inhibitor | HTT ATP protect | ALDH1A1 inh
N/C(=N\NC(=O)c1sccc1OCc1ccc(Cl)cc1Cl)c1ccccn1 | 1.8µM* | x | 10% | x | -11% | -1%
CCCCn1c(=O)c(-[n+]2ccccc2)c([O-])c2ccccc21 | 8%[9.22 µM] | -11% | 12% | -21 | 12% | 14µM*
CC(=O)c1ccc(-n2c(CCC(=O)O)ccc2-c2cccs2)cc1 | -5% | -18% | 10% | u | -45% | 3.5µM*
N#Cc1c(NC(=S)NC(=O)Cc2cccs2)sc2c1CCCCC2 | 1% | -27% | 12% | -1 | -47% | 4µM*
COc1cc(/C=N/NC(=O)CC23CC4CC(CC(C4)C2)C3)cc(Br)c1OCC(=O)N(C)C | -1% | -12% | 2% | 32 | x | u
CC(C)OC(=O)c1c(NC(=O)CCn2nnc3ccccc32)sc2c1CCCC2 | 5% | -27% | 5% | u | -11%[10 µM] | 25µM*
NNC(=O)c1ccc(Cn2cc(Br)cn2)cc1 | 0% | -6% | 0% | -114* | x | 5.6µM*
COc1ccc(-c2nnc(SCCC(=O)O)n2-c2ccccc2)cc1 | -3% | 32µM* | 7% | -2 | 10%[0.074 µM] | u
COc1cc(S(=O)(=O)N2CCN(C(=O)c3ccccc3)CC2)c(OC)cc1Br | 4%[9.22 µM] | x | 4% | x | 15%[10 µM] | -10%
CO[C@H]1COC(=O)[C@H](C)NC(=O)C/C=C\[C@@H](C)[C@@H](NS(=O)(=O)c2ccc(C)cc2)COC(=O)[C@H](OCc2ccccc2)/C=C\[C@@H]1C | x | x | x | x | -46%[10 µM] | 0%[13.5 µM]
Cn1c(=O)c2c(nc(CN3CCN(C(=O)c4ccco4)CC3)n2Cc2cccc(Cl)c2)n(C)c1=O | 10% | -2% | 5% | u | -9% | 14µM*
CC(C)C(C)C | x | 2% | 6% | x | -4% | 25%
CC(=O)NC1C(OCCOc2ccc(Cl)cc2Cl)OC(COC(C)=O)C(OC(C)=O)C1OC(C)=O (stereo not given) | -5% | -5% | 6% | 24 | -12% | 1%
C=C(C)COc1ccc(-c2n[nH]c(C)c2-c2ccc(Br)cc2)c(O)c1 | 7.9µM* | u | 4% | u | -16% | u
Cc1cc(C)n(C(CC(=O)N2CCc3ccccc3C2)C(=O)O)n1 (stereo not given) | -6% | 1% | -4% | -127* | -1% | 5%
O=C(C1CCCN(S(=O)(=O)c2cnc[nH]2)C1)N1CC(=O)N(CCc2ccccc2)C(=O)C1 (stereo not given) | 19% | 2% | -12% | -119* | -6%[10 µM] | -13%
O=C(O)Cc1cccnc1 | x | -7% | -12%[14.2 µM] | x | -14%[10 µM] | -4%[13.5 µM]
Cc1cccc(NC(=O)c2csnn2)n1 | 14% | x | 2% | x | 16% | -11%
Cc1cccc2sc(NC(=O)C3CCN(S(=O)(=O)c4cc([N+](=O)[O-])ccc4Cl)CC3)nc12 | -24% | -20% | -39% | 12 | -2%[10 µM] | 7.1µM*
Cc1nn(-c2ccccn2)c2c1-c1nc(N)ncc1CC2 | 11µM* | u | 7% | u | -57% | u
CCn1c(CSc2nnc3ccccn23)nc2cc(C(=O)O)ccc21 | 19% | -8% | 4.5µM* | -2 | -5%[10 µM] | 10%
COc1ccc(-c2nnc(SCC(=O)N3CCc4ccccc4C3)o2)cc1 | -24% | u | 9% | -5 | 6%[10 µM] | u
Cc1ccccc1-n1c(SCc2c(C)noc2C)nnc1-c1ccncc1 | -13% | -12% | 55% | -83* | -5% | u
CCCn1c(SCC(=O)c2ccc(CC)cc2)n[nH]c1=O | 0.89µM* | -19% | 7% | 6 | u | -4%
COc1ccc(Cl)cc1NC(=S)N(Cc1ccc(C(=O)O)cc1)Cc1ccc(OC)c(OC)c1 | -8% | x | -8% | x | -12% | u
